Experimental data taken from PubChem BioAssay.

biological target: Pro-neuregulin-1, membrane-bound isoform (Homo sapiens) (UniProt Q02297); assay: small molecules binding neuregulin-1 protein – biochemical, small-molecule microarray, fluorescence 635/667, psychiatric disease protein project, primary screen (AID 1075); details: NRG1 binding, 635 nm fluorescence, higher = more signal;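 note: score combines 667 nm spot fluorescence with signal to noise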
Sequence (Q02297 whole entry, looked up, canonical isoform): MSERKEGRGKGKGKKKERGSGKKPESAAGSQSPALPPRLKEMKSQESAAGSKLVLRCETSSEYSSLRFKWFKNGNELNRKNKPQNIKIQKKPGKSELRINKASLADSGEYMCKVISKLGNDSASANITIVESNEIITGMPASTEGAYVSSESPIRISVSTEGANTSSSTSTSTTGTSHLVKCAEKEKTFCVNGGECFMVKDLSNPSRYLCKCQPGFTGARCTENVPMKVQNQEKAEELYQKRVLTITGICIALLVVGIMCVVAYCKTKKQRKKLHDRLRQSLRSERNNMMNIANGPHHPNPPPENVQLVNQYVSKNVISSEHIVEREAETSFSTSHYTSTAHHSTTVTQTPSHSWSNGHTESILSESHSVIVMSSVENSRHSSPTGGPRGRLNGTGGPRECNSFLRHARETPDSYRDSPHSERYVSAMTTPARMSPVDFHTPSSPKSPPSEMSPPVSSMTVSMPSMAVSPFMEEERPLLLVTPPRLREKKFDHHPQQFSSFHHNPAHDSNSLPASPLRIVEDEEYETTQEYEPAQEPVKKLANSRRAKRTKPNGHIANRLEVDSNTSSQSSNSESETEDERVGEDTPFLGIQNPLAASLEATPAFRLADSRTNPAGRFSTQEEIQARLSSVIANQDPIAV

SMILES	composite z-score
Cc1ccc(S[C@]2(C(=O)O)CC(=O)N(Cc3ccccc3Cl)[C@@H]2c2ccc(CO)cc2I)cc1	-0.0683
COCCCNC(=O)[C@@]1(Sc2ccc(C)cc2)CC(=O)N(C2CCCCC2)[C@@H]1c1ccc(CO)cc1	-0.113
COCC1=C2[C@@H](CCc3ccccc3)OB(O)C[C@@H]2[C@@H]2C(=O)C=CC(=O)[C@@H]2C1	0.404
COc1ccc([Si](C)(C)[C@@H]2[C@@H](CCn3cc([C@H](O)c4ccccc4)nn3)O[C@]3(C(=O)N(Cc4ccc(N5CCC5=O)cc4)c4ccccc43)[C@H]2C)cc1	0.189
CCOc1cc(C(O)C2C=CC3C(=O)N(C)C(=O)C3N2Nc2ccccc2)ccc1O (stereo unspecified)	1.78
C=C(C(=O)CC[C@@H](OC(C)=O)c1ccc(CO)o1)C(C)C	-0.116
CC(=O)NCCCC[C@@H]1NC(=O)[C@@H]2C[C@H](C(=O)NCCCC[N+](C)(C)C)[C@H](c3ccc(O)cc3)N2C1=O	1.21
CCOC(=O)C1CCCCN1 (stereo unspecified)	0.153
C=CCOC(=O)[C@H]1[C@@H]2C(=O)O[C@@H](c3ccccc3)[C@@H](c3ccccc3)N2[C@@H](c2ccc(OCCOC(=O)[C@@H]3C[C@@H]4C(=O)N[C@@H](CCCCN(C)C)C(=O)N4[C@@H]3c3ccc(O)cc3)cc2)[C@]12C(=O)Nc1ccccc12	0.965
CCCC[C@@H]1C[C@H]1[C@@H](NC(=O)c1cccs1)c1ccc(C(F)(F)F)cc1	-0.265

system: Neuregulin-1 EGF-like domain; assay: small molecules binding NRG1 EGF domain – biochemical, small-molecule microarray, 635 nm fluorescence, primary screen (AID 1081); details: higher = more signal;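 note: binding of the protein to compounds printed on small-molecule microarray slides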

SMILES	composite z-score
[N-]=[N+]=Nc1ccccc1[C@H]1OC(c2ccc(OCCCO)cc2)=N[C@@]1(Cc1ccccc1)C(=O)N1CCCCC1	1.32
CCCNC(=O)[C@@]1(c2ccc([N+](=O)[O-])cc2)CC(=O)N(C2CCCCC2)[C@@H]1c1ccc(CO)cc1	1.27
CN1C(=O)C2C=CC(C(O)c3ccccn3)N(N(c3ccccc3)c3ccccc3)C2C1=O (stereo unspecified)	0.622
COCCOC(=O)N1C(=O)[C@@]2(c3cc(C#CC4=CCCCC4)ccc31)[C@H](c1ccc(O)cc1)N1[C@H](c3ccccc3)[C@H](c3ccccc3)OC(=O)[C@H]1[C@@H]2C(=O)N1CCN(c2ncccn2)CC1	-0.0176
C[N+](C)(C)CCCCCCNC(=O)[C@H]1C[C@H]2C(=O)N[C@@H](Cc3ccccc3)C(=O)N2[C@H]1c1ccc(O)cc1	1.21
O=C1NC(=O)C2C1C=CC(C(O)c1cccc3ccccc13)N2Nc1ccc(Cl)cc1Cl (stereo unspecified)	1
COC(=O)[C@@]1(Cc2ccc(F)cc2)[C@H]2c3cc(C(=O)N4CCCC4)n(CCc4ccc(O)c(O)c4)c3C[C@H]2CN1C(=O)c1ccccc1	1.29
O=C(CS)NCCCCCCNC(=O)[C@H]1C[C@H]2C(=O)N[C@@H](Cc3ccccc3)C(=O)N2[C@H]1c1ccc(O)cc1	1.36
C#CCN([C@@H](Cc1ccc(O)cc1)C(=O)OC)[C@@H](/C=C/C1CC1)[C@H](O)Cc1ccccc1	0.356
CCOC(=O)c1ccc(NC(=O)O[C@H]2[C@H](OC(=O)Nc3ccc4c(c3)OCO4)[C@@H](OC(=O)Nc3ccc4c(c3)OCO4)[C@@H](OC)O[C@@H]2CO)cc1	1.35
O=c1n(-c2ccccc2)c(=O)n2n1CC(COc1ccccc1)=C([C@H](O)CCc1ccccc1)[C@@H]2CO	0.0463
COc1ccc([Si](C)(C)[C@@H]2[C@@H](CC(=O)N3Cc4ccccc4C[C@H]3CO)O[C@]3(C(=O)N(Cc4cccc(N5C(=O)c6cccc7cccc5c67)c4)c4ccccc43)[C@H]2C)cc1	1.04
CN(C)C(=O)[C@]1(CCS(=O)(=O)c2ccccc2)N=C(c2ccc(OCCCO)cc2)O[C@@H]1c1ccccc1N=[N+]=[N-]	1.4
COC(=O)[C@@]1(Cc2ccc(OC)cc2)[C@H]2c3cc(C(=O)N4CCCC4)n(Cc4c(-c5ccccc5)noc4C)c3C[C@H]2CN1C(=O)c1ccccc1	1.25
O=C1O[C@H](c2ccccc2)[C@H](c2ccccc2)N2[C@H]1[C@@H](C(=O)O)[C@]1(C(=O)Nc3ccc(C#CC4=CCCCC4)cc31)[C@H]2c1ccc(O)cc1	1.13
COc1cc2c(cc1OC)CN(C(=O)[C@@H]1[C@H]3C(=O)O[C@H](c4ccccc4)[C@H](c4ccccc4)N3[C@H](c3ccc(OCCO)cc3)[C@@]13C(=O)Nc1ccccc13)CC2	1.23
COC(=O)[C@@]1(Cc2ccccc2)[C@H]2c3cc(C(=O)N(C)C)n(CCN4CNCC4=O)c3C[C@H]2CN1C(=O)c1ccccc1	1.22
CN(C)c1ccc(C(O)C2C=CC3C(=O)N(c4ccccc4)C(=O)C3N2Nc2ccc([N+](=O)[O-])cc2)cc1 (stereo unspecified)	1.14

SMILES	composite z-score
C=C(C)c1cc2c(c(CCCCCC)n1)[Si](C(C)C)(C(C)C)OC2	-1.02
O=C1O[C@@H](c2ccccc2)[C@@H](c2ccccc2)N2[C@@H](c3ccc(O)cc3)[C@]3(C(=O)Nc4ccc(C#CC5(O)CCCCCC5)cc43)[C@@H](C(=O)NC[C@H](O)c3ccccc3)[C@H]12	0.538
COCCCNC(=O)[C@@]1(Cc2ccccc2N=[N+]=[N-])N=C(c2ccc(OCCCO)cc2)O[C@H]1c1ccccc1	1.17
O=C1O[C@H](c2ccccc2)[C@H](c2ccccc2)N2[C@H]1[C@@H](C(=O)Nc1nc3ccccc3s1)[C@]1(C(=O)Nc3ccc(C#CCCO)cc31)[C@H]2c1ccc(O)cc1	1.27
COC(=O)[C@@]1(Cc2ccccc2)[C@H]2c3cc(C(=O)N(C)C)n(CCc4ccc(O)c(OC)c4)c3C[C@H]2CN1C(=O)c1ccccc1	0.781
O=C1OCC=C[C@H]2OC34C=CCN(c5ccc(Cl)cc5)C(=O)[C@H]3N(CCO)C(=O)[C@@H]4[C@@H]12 (stereo partly specified)	1.04
CC(C)Cc1ccc(CN2CC[C@@H](NC(=O)Nc3ccccc3)C2)cc1	-0.0603
C=CCC(OC(C)=O)[C@@H]1[C@@H](N(Cc2cc3ccccc3o2)C(=O)c2ccc(-c3ccccc3)cc2)c2cc(OCCCO)ccc2N1C(=O)c1ccc2ccccc2c1 (stereo partly specified)	-0.341
Cc1ccc(S[C@]2(C(=O)O)CC(=O)N(Cc3ccccc3Cl)[C@@H]2c2ccc(CO)cc2I)cc1	1.09
COCCCNC(=O)[C@@]1(Sc2ccc(C)cc2)CC(=O)N(C2CCCCC2)[C@@H]1c1ccc(CO)cc1	-0.119
COCC1=C2[C@@H](CCc3ccccc3)OB(O)C[C@@H]2[C@@H]2C(=O)C=CC(=O)[C@@H]2C1	0.952
COc1ccc([Si](C)(C)[C@@H]2[C@@H](CCn3cc([C@H](O)c4ccccc4)nn3)O[C@]3(C(=O)N(Cc4ccc(N5CCC5=O)cc4)c4ccccc43)[C@H]2C)cc1	0.142
CCOc1cc(C(O)C2C=CC3C(=O)N(C)C(=O)C3N2Nc2ccccc2)ccc1O (stereo unspecified)	1.49
C=C(C(=O)CC[C@@H](OC(C)=O)c1ccc(CO)o1)C(C)C	0.0816
CC(=O)NCCCC[C@@H]1NC(=O)[C@@H]2C[C@H](C(=O)NCCCC[N+](C)(C)C)[C@H](c3ccc(O)cc3)N2C1=O	1.19
CCOC(=O)C1CCCCN1 (stereo unspecified)	0.765
C=CCOC(=O)[C@H]1[C@@H]2C(=O)O[C@@H](c3ccccc3)[C@@H](c3ccccc3)N2[C@@H](c2ccc(OCCOC(=O)[C@@H]3C[C@@H]4C(=O)N[C@@H](CCCCN(C)C)C(=O)N4[C@@H]3c3ccc(O)cc3)cc2)[C@]12C(=O)Nc1ccccc12	1.26
CCCC[C@@H]1C[C@H]1[C@@H](NC(=O)c1cccs1)c1ccc(C(F)(F)F)cc1	-0.743
